Assay results from PubChem BioAssay (EPA / NIEHS).
The source made the active and inactive calls. Rule for the calls: active = hit-call score of the fitted dose curve at least 0.9, where 1 is the maximum; inactive = score below 0.9.

Assays:
[1] = ATG_CMV_CIS: Attagene CIS-FACTORIAL HepG2 Assay for human CMV (Internal Marker) (AID 2282928); conditions: HepG2 CMV promoter reporter, transcription factor profiling; actives raise or lower the signal;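 note: endpoint acts as a background internal control marker rather than a target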
How it was run: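 24 h chemical treatment, HepG2 with transient multi-reporter transfection; RNA → oligo(dT) RT → PCR → 6-FAM extension → HpaI digest → CE fluorescence. Bidirectional fit, DMSO negative control.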

[2] = ATG_DR4_LXR_CIS: Attagene CIS-FACTORIAL HepG2 Assay for human Liver X Receptor (LXR), DR4 submotif (AID 2282929); conditions: HepG2 Attagene DR4 cis-reporter, mRNA transcription; actives raise or lower the signal
How it was run: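 Measures endogenous transcription factor activity via a DR4-driven reporter transcript in human HepG2 cells. Compounds incubated 24 h; mRNA quantified by RT-PCR and capillary electrophoresis, analysed as gain or loss of signal versus DMSO.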

[3] = biological target: Aryl hydrocarbon receptor (Homo sapiens) (UniProt P35869); experiment: ATG_Ahr_CIS: Attagene CIS-FACTORIAL HepG2 Assay for human Aryl Hydrocarbon Receptor (Ahr) (AID 2282930); conditions: HepG2 AhR cis-factorial reporter transcription; actives raise or lower the signal
Chain of Aryl hydrocarbon receptor (Homo sapiens) (P35869 whole entry, looked up): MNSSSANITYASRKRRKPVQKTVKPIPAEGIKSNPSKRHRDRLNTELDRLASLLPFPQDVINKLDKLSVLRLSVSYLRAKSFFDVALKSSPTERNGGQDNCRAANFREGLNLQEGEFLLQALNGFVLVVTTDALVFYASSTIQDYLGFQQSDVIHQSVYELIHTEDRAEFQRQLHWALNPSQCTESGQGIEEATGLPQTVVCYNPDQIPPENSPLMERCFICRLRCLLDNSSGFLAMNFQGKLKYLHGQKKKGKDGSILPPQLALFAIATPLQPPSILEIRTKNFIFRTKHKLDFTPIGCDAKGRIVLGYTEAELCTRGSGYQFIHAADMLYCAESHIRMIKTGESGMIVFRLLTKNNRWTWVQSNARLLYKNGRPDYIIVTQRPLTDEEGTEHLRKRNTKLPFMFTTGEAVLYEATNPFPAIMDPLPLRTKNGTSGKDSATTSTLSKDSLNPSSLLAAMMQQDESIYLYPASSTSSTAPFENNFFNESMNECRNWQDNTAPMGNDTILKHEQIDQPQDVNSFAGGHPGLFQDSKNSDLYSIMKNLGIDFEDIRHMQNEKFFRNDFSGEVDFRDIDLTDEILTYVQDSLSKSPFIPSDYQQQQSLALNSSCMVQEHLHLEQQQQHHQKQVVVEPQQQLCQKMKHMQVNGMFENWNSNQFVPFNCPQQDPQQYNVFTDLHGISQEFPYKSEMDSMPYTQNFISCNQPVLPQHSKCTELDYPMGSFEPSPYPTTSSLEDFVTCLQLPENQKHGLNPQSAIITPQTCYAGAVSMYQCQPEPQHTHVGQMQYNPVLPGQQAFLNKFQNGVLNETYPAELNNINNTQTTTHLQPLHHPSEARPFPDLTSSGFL
How it was run: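 HepG2, transient MRTU (cis) transfection, 24 h exposure. RNA → cDNA → PCR → 6-FAM primer extension → HpaI 2 h 37 C → CE. Fit: bidirectional, DMSO baseline.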

[4] = ATG_AP_1_CIS: Attagene CIS-FACTORIAL HepG2 Assay for human Activator Protein 1 (AP-1) (AID 2282931); conditions: HepG2 Attagene cis-factorial AP-1 reporter mRNA; actives raise or lower the signal
How it was run: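 Bidirectional concentration-response fitting against DMSO controls. Underlying signal: reporter mRNA from cis-promoter constructs in transiently transfected HepG2, measured after 24 h by RT-PCR and capillary electrophoresis.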

[5] = ATG_AP_2_CIS: Attagene CIS-FACTORIAL HepG2 Assay for human Activator Protein 2 (AP-2) (AID 2282932); conditions: HepG2 AP-2 cis-reporter, Attagene transcription factor profiling; actives raise or lower the signal
How it was run: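 Transiently transfected HepG2 cells are exposed to chemical for 24 h. Reporter transcripts are then measured as fluorescence following RT-PCR and capillary separation, and gain- or loss-of-signal is fitted relative to DMSO.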

[6] = ATG_BRE_CIS: Attagene CIS-FACTORIAL HepG2 Assay for human Bone Morphogenetic Protein (BMP) Response Element (BRE) (AID 2282933); conditions: HepG2 BMP response element reporter, Attagene transcription factor profiling; actives raise or lower the signal
How it was run: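 Transient MRTU transfection of human HepG2 liver cells; 24 h compound treatment; total RNA isolated, reverse-transcribed, PCR-amplified, 6-FAM labelled, HpaI-cut, capillary electrophoresis. DMSO = negative control/baseline, bidirectional fit.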

[7] = biological target: Retinoic acid receptor alpha (Homo sapiens) (UniProt P10276); experiment: ATG_DR5_RAR_CIS: Attagene CIS-FACTORIAL HepG2 Assay for human Retinoic Acid Receptor Alpha (RARE), DR5 submotif (AID 2282934); conditions: HepG2 Attagene cis-factorial RARE DR5 reporter, mRNA; actives raise or lower the signal;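 for AC50: reporter responds to endogenous RAR alpha beta and gamma in HepG2 not RARA alone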
Chain of Retinoic acid receptor alpha (Homo sapiens) (P10276 whole entry, looked up): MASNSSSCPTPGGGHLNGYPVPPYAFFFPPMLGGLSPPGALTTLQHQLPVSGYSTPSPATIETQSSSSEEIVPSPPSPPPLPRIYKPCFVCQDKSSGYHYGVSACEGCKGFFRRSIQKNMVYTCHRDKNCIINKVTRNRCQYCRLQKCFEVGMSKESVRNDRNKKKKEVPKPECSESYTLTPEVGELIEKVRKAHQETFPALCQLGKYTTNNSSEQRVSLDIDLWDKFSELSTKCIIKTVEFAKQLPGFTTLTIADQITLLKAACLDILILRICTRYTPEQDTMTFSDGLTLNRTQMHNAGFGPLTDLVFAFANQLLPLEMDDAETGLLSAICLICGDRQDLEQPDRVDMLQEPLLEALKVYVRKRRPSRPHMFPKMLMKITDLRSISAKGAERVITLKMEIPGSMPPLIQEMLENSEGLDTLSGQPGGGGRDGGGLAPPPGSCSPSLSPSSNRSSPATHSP
How it was run: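 HepG2, transient cis-reporter transfection, 24 h exposure. mRNA readout: RT-PCR, FAM label, HpaI cut, capillary electrophoresis. DMSO baseline, gain/loss fitting.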

[8] = biological target: Transcription factor E2F1 (Homo sapiens) (UniProt Q01094); experiment: ATG_E2F_CIS: Attagene CIS-FACTORIAL HepG2 Assay for human E2F Transcription Factor 1 (AID 2282935); conditions: HepG2 Attagene cis-reporter, E2F reporter RNA transcripts; actives raise or lower the signal
Chain of Transcription factor E2F1 (Homo sapiens) (Q01094 whole entry, looked up): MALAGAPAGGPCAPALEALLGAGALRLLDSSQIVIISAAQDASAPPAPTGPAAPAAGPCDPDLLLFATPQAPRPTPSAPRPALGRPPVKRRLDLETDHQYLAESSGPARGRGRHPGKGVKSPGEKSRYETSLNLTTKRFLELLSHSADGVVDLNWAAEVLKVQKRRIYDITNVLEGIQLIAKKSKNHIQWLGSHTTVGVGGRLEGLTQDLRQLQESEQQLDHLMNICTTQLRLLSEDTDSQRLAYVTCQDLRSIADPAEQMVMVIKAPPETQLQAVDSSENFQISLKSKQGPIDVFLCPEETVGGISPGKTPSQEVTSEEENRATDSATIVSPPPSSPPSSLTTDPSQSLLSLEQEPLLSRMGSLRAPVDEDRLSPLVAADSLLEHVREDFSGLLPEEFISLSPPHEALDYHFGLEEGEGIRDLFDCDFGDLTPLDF
How it was run: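 Fluorescent RT-PCR products, digested with HpaI for 2 h at 37 C, are separated by capillary electrophoresis. Source RNA comes from transfected HepG2 cultures treated for 24 h.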

[9] = ATG_E_Box_CIS: Attagene CIS-FACTORIAL HepG2 Assay for human Enhancer Box (E-box) (AID 2282936); conditions: HepG2 E-box cis-reporter transcription, actives raise or lower the signal
How it was run: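 Fluorescent reporter fragments separated by capillary electrophoresis gave the signal; mRNA came from HepG2 cells transfected with cis-element reporters and treated 24 h. Curves fitted bidirectionally relative to DMSO controls.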

[10] = ATG_M_61_CIS: Attagene CIS-FACTORIAL HepG2 Assay for M61 Transcription Factor (Internal Marker) (AID 2282937); conditions: HepG2 Attagene CIS-FACTORIAL M61 internal marker reporter; actives raise or lower the signal
How it was run: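 Fluorescence from labelled cDNA fragments, separated by capillary electrophoresis, quantifies reporter induction. HepG2 cells bearing transiently transfected cis-promoter MRTUs were incubated with test chemical for 24 h; DMSO defined baseline for gain/loss fitting.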

[11] = ATG_EGR_CIS: Attagene CIS-FACTORIAL HepG2 Assay for human Early Growth Response 1 (EGR1) (AID 2282938); conditions: HepG2 Attagene CIS-FACTORIAL EGR reporter mRNA; actives raise or lower the signal
How it was run: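 Cell-based multiplex transcription assay: HepG2 carrying transfected cis-element reporter units, 24 h chemical treatment. Fluorescence from capillary electrophoresis of RT-PCR products gives mRNA levels; fitting is bidirectional relative to DMSO.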

[12] = ATG_M_19_CIS: Attagene CIS-FACTORIAL HepG2 Assay for M19 Transcription Factor (Internal Marker) (AID 2282939); conditions: HepG2 Attagene CIS-FACTORIAL M19 internal marker reporter; actives raise or lower the signal
How it was run: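 Transfect HepG2 with MRTU reporter library → dose chemical, 24 h → isolate total RNA, reverse-transcribe with oligo(dT) → PCR, 6-FAM label, HpaI cut (2 h, 37 C) → capillary electrophoresis. Bidirectional fit vs DMSO.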

[13] = ATG_ERE_CIS: Attagene CIS-FACTORIAL HepG2 Assay for Estrogen Response Element (ERE) (AID 2282940); conditions: HepG2 ERE cis-reporter, Attagene RNA transcript; actives raise or lower the signal
How it was run: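 Transient MRTU transfection of human HepG2; cis-element promoters; 24 h dosing; total RNA → RT (oligo dT) → PCR → 6-FAM primer extension → HpaI digest → CE fluorescence. Bidirectional fit, DMSO baseline.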

[14] = ATG_Ets_CIS: Attagene CIS-FACTORIAL HepG2 Assay for human Erythroblast Transformation Specific (ETS) (AID 2282941); conditions: HepG2 ETS cis-reporter transcription, actives raise or lower the signal
How it was run: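 Cis-regulated reporter mRNA induction in HepG2 (transient transfection), 24 h exposure, RT-PCR plus capillary electrophoresis detection; DMSO serves as negative control and baseline.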

[15] = biological target: Hepatocyte nuclear factor 3-beta (Homo sapiens) (UniProt Q9Y261); experiment: ATG_FoxA2_CIS: Attagene CIS-FACTORIAL HepG2 Assay for human Forkhead box A2 (FOXA2) (AID 2282942); conditions: HepG2 cis-reporter transcription factor activity, 24 h; actives raise or lower the signal
Chain of Hepatocyte nuclear factor 3-beta (Homo sapiens) (Q9Y261 whole entry, looked up): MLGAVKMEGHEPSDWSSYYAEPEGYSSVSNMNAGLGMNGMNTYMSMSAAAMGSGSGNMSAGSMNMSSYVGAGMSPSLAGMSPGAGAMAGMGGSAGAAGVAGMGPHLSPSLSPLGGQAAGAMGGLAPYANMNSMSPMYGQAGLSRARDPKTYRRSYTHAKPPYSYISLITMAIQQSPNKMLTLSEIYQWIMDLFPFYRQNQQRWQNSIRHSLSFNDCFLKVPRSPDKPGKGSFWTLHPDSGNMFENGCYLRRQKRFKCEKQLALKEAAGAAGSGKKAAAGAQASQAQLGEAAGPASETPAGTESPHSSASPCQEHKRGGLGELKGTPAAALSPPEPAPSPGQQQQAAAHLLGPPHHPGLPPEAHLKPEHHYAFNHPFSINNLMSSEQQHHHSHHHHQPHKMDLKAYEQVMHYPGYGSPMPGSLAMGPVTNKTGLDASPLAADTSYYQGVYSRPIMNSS
How it was run: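 In transiently transfected human HepG2 cells, promoter-driven reporter mRNA levels after 24 h chemical exposure are determined via RT-PCR with capillary electrophoresis. DMSO serves as baseline for bidirectional fitting.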

[16] = ATG_GATA_CIS: Attagene CIS-FACTORIAL HepG2 Assay for human GATA Binding Protein (AID 2282944); conditions: HepG2 GATA cis-element reporter, Attagene multiplex mRNA; actives raise or lower the signal
How it was run: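 Transient MRTU transfection, HepG2, 24 h compound exposure. Total RNA → oligo(dT) RT → PCR → 6-FAM primer extension → HpaI cut → CE. Bidirectional fit vs DMSO.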

[17] = ATG_GLI_CIS: Attagene CIS-FACTORIAL HepG2 Assay for human Zinc Finger Protein GLI1 (AID 2282945); conditions: HepG2, Attagene cis-factorial reporter mRNA, GLI element; actives raise or lower the signal
How it was run: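 Bidirectional curve fits relative to DMSO, using reporter mRNA levels from RT-PCR plus capillary electrophoresis. Cells were HepG2 transiently carrying cis-regulated reporter constructs, harvested 24 h after dosing.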

[18] = biological target: Bile acid receptor (Homo sapiens) (UniProt Q96RI1); experiment: ATG_IR1_CIS: Attagene CIS-FACTORIAL HepG2 Assay for human Nuclear Receptor Subfamily 1 Group H Member 4 (NR1H4), IR1 submotif (AID 2282946); conditions: IR1 reporter transcription, actives raise or lower the signal
Chain of Bile acid receptor (Homo sapiens) (Q96RI1 whole entry, looked up): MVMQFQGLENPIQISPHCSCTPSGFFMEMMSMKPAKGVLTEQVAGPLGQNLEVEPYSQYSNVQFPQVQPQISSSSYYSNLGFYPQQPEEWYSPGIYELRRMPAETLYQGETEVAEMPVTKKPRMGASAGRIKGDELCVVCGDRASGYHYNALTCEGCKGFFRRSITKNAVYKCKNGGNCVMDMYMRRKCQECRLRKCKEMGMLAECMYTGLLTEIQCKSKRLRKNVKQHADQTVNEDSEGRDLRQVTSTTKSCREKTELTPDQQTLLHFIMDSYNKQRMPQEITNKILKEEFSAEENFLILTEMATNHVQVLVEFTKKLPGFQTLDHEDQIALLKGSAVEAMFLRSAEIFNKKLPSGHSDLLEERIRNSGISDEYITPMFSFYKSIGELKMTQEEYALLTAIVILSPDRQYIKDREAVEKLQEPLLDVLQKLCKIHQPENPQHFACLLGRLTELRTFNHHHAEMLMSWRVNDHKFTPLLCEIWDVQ
How it was run: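 HepG2 cells transiently transfected with multiplexed cis-element reporter units read endogenous transcription factor activity. After 24 h compound exposure, reporter mRNA was quantified by RT-PCR, fluorescent labelling, HpaI digestion and capillary electrophoresis; bidirectional fitting versus DMSO baseline.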

[19] = ATG_FoxO_CIS: Attagene CIS-FACTORIAL HepG2 Assay for human Forkhead box O (FoxO) (AID 2282943); conditions: HepG2 Attagene cis-reporter, FoxO element, mRNA; actives raise or lower the signal
How it was run: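 Human hepatoma HepG2 cells carry transiently introduced reporter transcription units controlled by cis promoter elements. Chemical treatment lasted 24 h, and mRNA signal was compared with DMSO.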

[20] = ATG_GRE_CIS: Attagene CIS-FACTORIAL HepG2 Assay for human Glucocorticoid Response Elements (GRE) (AID 2282947); conditions: HepG2 GRE cis-reporter, Attagene multiplex mRNA; actives raise or lower the signal
How it was run: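 Multiplexed cis-reporter mRNA induction, HepG2, 24 h post-dose. RT-PCR, FAM-labelled, HpaI-digested amplicons by CE. Bidirectional fit vs DMSO.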

Measured: AC50

CCCCCCCCCCBr
active: [1] 163 µM
not listed: [19] | [20]
inactive: all other assays above

c1cc[c]([Sb]([c]2ccccc2)[c]2ccccc2)cc1
active: [1] 64.8 µM | [2] 9.64 µM | [4] 68.5 µM
not listed: [13]
inactive: all other assays above

C1CCC(C2CCCCC2)CC1
active: [1] 86.2 µM
not listed: [13] | [20]
inactive: all other assays above

C=C(C)C(=O)OCCCCOC(=O)C(=C)C
not listed: [15] | [18]
inactive: all other assays above

O=C1C=CC(=O)c2ccccc21
active: [3] 0.652 µM
not listed: [18] | [19]
inactive: all other assays above

CN(N=O)C(N)=O
not listed: [13]
inactive: all other assays above

ClCc1ccccc1CCl
active: [1] 56 µM | [2] 16.6 µM | [4] 59.7 µM | [9] 33.4 µM | [11] 29.5 µM | [14] 15.7 µM | [17] 33.4 µM | [18] 33.4 µM
not listed: [15]
inactive: all other assays above

C=CCOC(N)=O
not listed: [13] | [18] | [19]
inactive: all other assays above

CN(C)c1ccc(N=O)cc1
active: [1] 7.81 µM | [2] 9.26 µM | [3] 8.04 µM | [9] 10.3 µM | [11] 13.5 µM | [18] 9.69 µM | [20] 23.6 µM
not listed: [13]
inactive: all other assays above

Nc1ncn[nH]1
not listed: [13] | [18] | [19]
inactive: all other assays above

CNC(=O)N(C)c1nc2ccccc2s1
active: [3] 1.08 µM | [15] 26.8 µM
not listed: [13] | [19]
inactive: all other assays above

Cc1cc(C(C)(C)c2ccc(O)c(C)c2)ccc1O
active: [1] 89.3 µM | [2] 12.1 µM | [3] 89 µM | [4] 83.9 µM | [7] 21.5 µM | [11] 32.4 µM | [14] 20.2 µM | [19] 72.8 µM | [16] 91.3 µM | [17] 74.7 µM | [20] 79.5 µM
inactive: [5] | [6] | [8] | [9] | [10] | [12] | [15]

CN(N=O)c1ccc([N+](=O)[O-])cc1
active: [3] 26.8 µM
not listed: [12]
inactive: all other assays above

Cc1cc(C(F)(C(F)(F)F)C(F)(F)F)ccc1NC(=O)c1cccc(I)c1C(=O)NC(C)(C)CS(C)(=O)=O
not listed: [13] | [18]
inactive: all other assays above

O=C(O)C1(c2ccc3c(c2)OC[C@H](Cc2ccc(-c4ccccc4)cc2)[C@H]3O)CCCC1
active: [1] 6.98 µM | [4] 19.7 µM
not listed: [13] | [15] | [20]
inactive: all other assays above
